MARV entry inh: inhibitors of Marburg virus binding or cell entry. 1.8% of 300,000 active. Potency, µM (top dose mostly 37.8 µM), without a hit: at the top dose activity change, negative = inhibition, most hits filed as inhibitors. Marburg virus pseudotyped entry inhibition, cell reporter. AID 540276; calls by dose curve; tested in HEK293 cells; further: potency means the concentration at half of the fitted maximal effect; on the % scale 0 is the no-effect control and ±100 the full control effect
Lassa entry inh: inhibitors of Lassa virus binding or cell entry; Lassa virus pseudotype entry inhibition, cell reporter; Potency, µM (doses to about 37.9 µM), inactives show at the highest dose activity change, negative = inhibition, usual class: inhibitors; 1.2% of 300,000 active; calls by dose curve; tested in HEK293 cells; further: potency means the concentration at half of the fitted maximal effect; on the % scale 0 is the no-effect control and ±100 the full control effect; nearly all actives have a fitted effect of over 50% in size
FMDV inh: antivirals against foot and mouth disease virus | FMDV antiviral cell-based qHTS | Potency, µM (highest dose often 57.9 µM), inactives show at the highest dose activity change, negative = inhibition, hits mostly inhibitors | 1.2% of 410,000 active | AID 1159524; calls by dose curve; tested in HEK293T cells; further: read-out not given here; potency means the concentration at half of the fitted maximal effect; on the % scale 0 is the no-effect control and ±100 the full control effect; nearly all actives have a fitted effect of over 45% in size
HCV inh: HCV inhibition; Huh7.5.1 HCVcc-Cre infection, luciferase reporter, 44 h; Potency, µM (top dose mostly 41.8 µM), for the others: at the highest dose activity change, negative = inhibition, usual class: inhibitors; 3.4% of 340,000 active; active means well fitted inhibition curve with a large enough effect; inconclusive means small, poorly fitted or top-dose-only effect, or another doubt; inactive means no such curve, though single readings can be large or run the other way; further: potency means the concentration at half of the fitted maximal effect; on the % scale 0 is the no-effect control and ±100 the full control effect
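Compounds are dispensed onto cells plated 4 h earlier at 1,000 per well, with HCVcc-Cre virus (about 0.5 moi) added next. Following 44 h of culture, luminescent signal is measured for 15 sec after 15 min with substrate at room temperature.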
HCMV inh: inhibitors of human cytomegalovirus; activity change, negative = inhibition, % at 57.5 µM; 4.5% of 410,000 active; AID 1259415; HFF cells, HCMV-luciferase reporter, 72 h; active compounds read low; in the data active means activity change below about -60%; inconclusive means no clear call, values can overlap the other calls; inactive means above about -39%; further: on the % scale 0 is the no-effect control and ±100 the full control effect
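Compounds were evaluated in HFFs infected with an HCMV luciferase reporter virus (MOI 1 PFU/cell). Luciferase in lysates collected 72 h post infection served as the replication measure.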
SARS PLP yeast: blocks SARS-CoV papain-like protease in a yeast assay | S. cerevisiae expressing SARS-CoV PLpro, growth rescue | Potency, µM (highest dose often 32.9 µM), without a hit: at the top dose activity, positive = growth rescue, actives largely listed as activators | 0.19% of 330,000 active; calls by dose curve; further: potency means the concentration at half of the fitted maximal effect; 0% is about no effect; nearly all actives have a fitted effect of over 55% in size
* = called active by the depositor; ! = not active in a repeat; [ ] = dose if it differs, or a comment. Most compounds without a hit are left out; they make up all but 8% or so of the library.

For Cn1nnnc1Sc1ncnc2scc(-c3ccc(F)cc3)c12 the results were MARV entry inh 8.2µM*, Lassa entry inh 4.1µM*, FMDV inh 16µM*, HCV inh inconclusive, HCMV inh -76* and SARS PLP yeast -1%.
For COc1ccc(C(CCNCc2ccccc2)c2ccc(F)cc2)cc1 (stereo not drawn) the results were MARV entry inh inconclusive, Lassa entry inh inconclusive, FMDV inh 28%, HCV inh 6.3µM*, HCMV inh -29 and SARS PLP yeast 10%.
For CC1Cc2ccccc2N1S(=O)(=O)c1cccc(C(=O)N2CCCCC2)c1 (stereo not drawn) the results were MARV entry inh inconclusive, Lassa entry inh -30%, FMDV inh 17%, HCV inh -22%, HCMV inh -9 and SARS PLP yeast -2%.
For CC(NC(=O)CSc1ncccn1)c1ccc(Cl)cc1Cl (stereo not drawn) the results were MARV entry inh -2%[46.1 µM], Lassa entry inh 9%[46.1 µM], FMDV inh -2%, HCV inh -9%, HCMV inh 13 and SARS PLP yeast 0%.
O=C1c2ccccc2C(=O)c2[nH]cnc21 was read as FMDV inh -17%, HCV inh -21%, HCMV inh -26 and SARS PLP yeast 1%.
CCOC(=O)c1[nH]c(C)c(CCC(=O)Nc2cc(Cl)c(OC)cc2OC)c1C was read as Lassa entry inh 7%[46.1 µM], FMDV inh -2% and HCMV inh 3.
`CC(NC(=O)c1sc2ncccc2c1-n1cccc1)c1ccccc1` (stereo not drawn) gave Lassa entry inh 6%[46.1 µM], FMDV inh 15% and HCMV inh -33.
For CCCCNc1ncnc2c1cnn2-c1ccccc1 the results were MARV entry inh 10µM*, Lassa entry inh inconclusive, FMDV inh 1%, HCV inh inconclusive, HCMV inh 104 and SARS PLP yeast -8%.
`CCOc1ccccc1C(=O)NCCCN1CCN(CCCNC(=O)c2ccccc2OCC)CC1` gave MARV entry inh 22%, Lassa entry inh inconclusive, FMDV inh 6%, HCV inh 10µM*!, HCMV inh 6 and SARS PLP yeast 1%.
For Cc1cc(-n2c(SCc3ccccc3F)nc3[nH]ncc3c2=O)ccc1Cl the results were Lassa entry inh 4%[46.1 µM], FMDV inh -18% and HCMV inh -64*.
CC(=O)c1ccc(F)c(-c2cc(C)cc3c2OC(CNC(=O)C2CCCCN2C)C3)c1 (stereo not drawn) was read as FMDV inh -14%.
For CCOC(=O)c1c(CC(C)C)csc1NC(=O)COC(=O)c1cc(OC)c(OC)cc1[N+](=O)[O-] the results were MARV entry inh -1%, FMDV inh -1%, HCV inh -7%, HCMV inh -71* and SARS PLP yeast -14%.
`C#CCn1c(S(=O)(=O)Cc2ccc(OC)cc2)nc(-c2ccccc2)c1-c1ccccc1` gave MARV entry inh 4.1µM*, Lassa entry inh inconclusive, FMDV inh -18%, HCV inh -11%, HCMV inh -39 and SARS PLP yeast 5%.
Screening CCN(CC)CCNC(=O)c1cc2c(-c3cccc(OC)c3)nn(C)c2s1 returned MARV entry inh inconclusive, Lassa entry inh -5%[46.1 µM], FMDV inh 0%, HCV inh 13µM*, HCMV inh -78*! and SARS PLP yeast 2%.
Screening COc1ccc(OC)c(-c2cc(C3CCN(c4ncccc4[N+](=O)[O-])CC3)[nH]n2)c1 returned MARV entry inh inconclusive, Lassa entry inh inconclusive, FMDV inh inconclusive, HCV inh 11µM*, HCMV inh -29 and SARS PLP yeast -17%.
For Cc1ccccc1-c1nnc(C2CCN(S(=O)(=O)c3ccc(Cl)cc3)CC2)o1 the results were MARV entry inh 15%[46.1 µM], Lassa entry inh 21%[46.1 µM], FMDV inh -18% and HCMV inh -104*.

From PubChem BioAssay
